GLP-1R inv ag = inverse agonists of human GLP-1 receptor. HEK293 GLP-1R CRE-luciferase, luminescence, 24 h; GLP-1R form is constitutively active. Potency, µM (top dose mostly 38.3 µM), usual class: inhibitors. 410,000 compounds, 1.6% hits. AID 624417; further: nearly all actives have a fitted effect of over 55% in size
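qHTS in 1536-well format: reporter HEK293 cells expressing constitutive GLP-1R activity in DMEM + 10% Nu serum, 24 hr with compounds at 37 deg C, luminescence read after 12 min with detection reagent.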
KCNH2 3.1 block = inhibitors of human KCNH2 3.1 potassium channel isoform; AID 720553; U2OS KCNH2 3.1, thallium flux FluxOr; stronger effect = lower value; activity change, % (tested at about 1.8 µM); 340,000 compounds, 0.95% hits;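 active means maximum activity change below -70%; inconclusive means maximum activity change from -70% to -50%; inactive means maximum activity change above -50%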;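 further: thallium influx rate constant from kinetic fluorescence after stimulation buffer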
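Kinetic fluorescence (2 min after stimulation buffer) measures Tl+ influx through KCNH2 3.1 expressed by viral transduction in U2OS cells; the rate constant is normalized against DMSO controls serving as positive and negative references.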
HEK293 tox = cytotoxicity in counter-screen for GLP-1R inverse agonists | HEK293 cAMP-luciferase reporter cells, luminescence, 24 h | AID 624418 | 410,000 compounds, 0.13% hits | Potency, µM (series often up to 38.3 µM), hits mostly inhibitors;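 further: loss of luciferase light is scored as toxicity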
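Step one: seed cells (200 cells/uL, DMEM with 10% Nu serum, 1% pen-strep). Step two: 12-hour incubation at 37 deg C. Step three: pin 23 nL compound, incubate 24 hr. Step four: add luciferase reagent, read luminescence 12 min later.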
KCNH2 WT inh = inhibitors of human wildtype KCNH2 potassium channel. Q12809. U2OS, BacMam KCNH2, thallium flux FluxOr; stronger effect = lower value. AID 720551. 340,000 compounds, 0.37% hits. activity change, % at 1.84 µM;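 active means maximum activity change below -70%; inconclusive means maximum activity change between -70% and -50%; inactive means maximum activity change above -50%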
Target sequence (Q12809 whole entry, looked up): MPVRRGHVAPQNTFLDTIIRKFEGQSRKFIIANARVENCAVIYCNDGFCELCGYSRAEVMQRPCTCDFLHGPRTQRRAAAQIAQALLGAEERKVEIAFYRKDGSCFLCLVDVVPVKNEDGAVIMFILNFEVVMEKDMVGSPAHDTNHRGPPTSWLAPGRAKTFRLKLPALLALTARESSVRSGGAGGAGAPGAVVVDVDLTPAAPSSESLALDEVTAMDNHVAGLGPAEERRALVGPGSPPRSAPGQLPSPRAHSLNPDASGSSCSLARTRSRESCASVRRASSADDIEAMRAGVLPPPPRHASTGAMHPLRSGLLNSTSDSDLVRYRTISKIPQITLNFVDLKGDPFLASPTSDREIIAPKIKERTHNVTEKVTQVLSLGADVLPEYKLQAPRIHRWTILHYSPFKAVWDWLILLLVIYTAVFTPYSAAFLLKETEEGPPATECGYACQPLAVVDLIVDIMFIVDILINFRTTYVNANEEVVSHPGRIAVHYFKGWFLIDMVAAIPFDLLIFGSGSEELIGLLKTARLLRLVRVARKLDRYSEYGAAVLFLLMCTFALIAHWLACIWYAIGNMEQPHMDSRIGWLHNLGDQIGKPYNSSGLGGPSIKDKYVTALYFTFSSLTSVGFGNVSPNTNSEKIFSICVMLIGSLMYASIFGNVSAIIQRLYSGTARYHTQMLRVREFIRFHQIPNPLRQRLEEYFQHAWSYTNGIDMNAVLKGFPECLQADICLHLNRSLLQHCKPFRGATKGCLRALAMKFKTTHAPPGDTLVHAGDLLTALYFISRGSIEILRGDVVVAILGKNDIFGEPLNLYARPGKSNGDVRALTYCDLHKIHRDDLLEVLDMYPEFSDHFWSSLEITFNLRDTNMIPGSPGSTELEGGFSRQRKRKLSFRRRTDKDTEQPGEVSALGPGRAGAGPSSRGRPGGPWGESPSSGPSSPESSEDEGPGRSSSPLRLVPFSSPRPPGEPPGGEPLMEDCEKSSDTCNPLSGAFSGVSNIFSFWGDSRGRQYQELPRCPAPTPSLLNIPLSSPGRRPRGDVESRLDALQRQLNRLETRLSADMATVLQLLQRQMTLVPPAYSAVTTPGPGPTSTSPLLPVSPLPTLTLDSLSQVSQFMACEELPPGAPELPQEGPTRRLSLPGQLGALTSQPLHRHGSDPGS
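U2OS cells were transduced with wild-type KCNH2 virus (2.03 x 10^8 / mL) for 4 h at room temperature, then cultured overnight at 37 C. Thallium flux was read with FluxOr dye. Rate constants were normalized to DMSO controls.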
GLP1R ag = activates the human GLP-1 receptor. P43220. HEK293 GLP-1R CRE-luciferase, luminescence, 4-6 h; cells express a hypersensitive GLP-1R form. Potency, µM (titrated, usually from 45.6 µM), actives largely listed as activators. 380,000 compounds, 0.007% hits. AID 624172
GLS inhibitor = inhibitors of human glutaminase (GLS) | GLS enzymatic activity, qHTS titration | O94925 | 410,000 compounds, 0.21% hits | Potency, µM (doses to about 45.5 µM), actives largely listed as inhibitors
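Human kidney-isoform GLS in 45 mM KH2PO4 pH 8.2, 0.02% Tween-20, with compound, started with 1mM L-Glutamine (added stock). Glutamate oxidase/HRP/Amplex red coupled fluorescence read at start and after 30 min at RT.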
Of the large screens only hits and unclear results are named; the others gave an inactive call. Hits are enriched below; roughly 2.8% of the tested compounds scored in any of these assays. Unless noted, the call rests on the fitted dose curve; in most records, active means well fitted curve in the direction sought with a large enough effect; inconclusive means small, poorly fitted or top-dose-only effect, or another doubt; inactive means no such curve, though single readings can be large; an effect the other way counts as inactive or inconclusive.

CN1CCN(S(=O)(=O)c2ccc(NC(=O)Cc3cccs3)cc2)CC1	none
Cc1nc2c(sc3nc(N4CCOCC4)c4c(c32)CC(C)(C)OC4)c(-c2ccc(Cl)cc2)c1C(=O)O	GLP-1R inv ag 4.47µM
O=C(CCS(=O)(=O)c1ccc(F)cc1)Nc1nc(-c2ccccn2)cs1	GLP-1R inv ag inconclusive, HEK293 tox inconclusive
NNC(=O)c1cccc(COc2cccc(Br)c2)c1	none
CCN(CC)CCNC(=O)c1ccc(NC(=O)c2ccc(F)cc2)cc1	none
O=c1c2[nH]cnc2n(-c2cccc(Br)c2)c(=O)n1Cc1ccccc1	none (no result: KCNH2 WT inh)
COc1ccc(OC)c(/C=C/C(=O)N2CCCc3ccccc32)c1	GLP-1R inv ag inconclusive
O=C(c1cccc(Cl)c1)N1CCN(CCc2ccccn2)CC1	none (no result: KCNH2 3.1 block, KCNH2 WT inh, GLP1R ag)
O=C(COc1ccc(/C=N/NS(=O)(=O)c2ccccc2)cc1)NCc1ccccc1	none
CC(C)C(=O)Nc1ccc(C(=O)NNC(=O)CCc2ccccc2)cc1	KCNH2 3.1 block -76
COc1ccc(NC2CC(=O)N(c3cccc([N+](=O)[O-])c3)C2=O)cc1 (configuration not stated)	GLS inhibitor inconclusive
CCN(CC)Cc1ccc(NC(=O)c2sc3cc(Cl)ccc3c2Cl)cc1	GLP-1R inv ag inconclusive, KCNH2 3.1 block -95, HEK293 tox inconclusive
Cc1nn(Cc2ccc(Cl)c(Cl)c2)c(C)c1NC(=O)c1cn(-c2ccccc2)nc1-c1ccccc1	GLP-1R inv ag 10µM
NC(=O)c1ccc(Nc2nnc(-c3ccc(O)cc3)c3ccccc23)cc1	none
Cc1cccc(NC(=O)Nc2cccc(C)n2)n1	none
Cc1ccc(Cn2cc(/C=N/Nc3ccc([N+](=O)[O-])cn3)c3ccccc32)cc1	GLP-1R inv ag 11µM, HEK293 tox inconclusive (no result: KCNH2 3.1 block)
CCCn1cnc2cc(NCc3ccc(Br)cc3)ccc21	KCNH2 3.1 block -83.3, GLP1R ag inconclusive
COc1ccc(C(=O)N2CCC(c3nc(-c4ccc(S(=O)(=O)N5CCCC5)cc4)no3)CC2)cc1	none (no result: KCNH2 3.1 block, KCNH2 WT inh, GLP1R ag)
COc1ccc(-c2oc(NC(=O)CSc3nncn3C)c(C#N)c2-c2ccc(OC)cc2)cc1	GLP-1R inv ag 1.6µM
CCOc1cccc(CN2CCC(n3nccc3NC(=O)CCCc3ccccc3)CC2)c1	GLP-1R inv ag 10µM
O=C(O)c1cc(N2N=C(C(F)(F)F)/C(=C/C=C/c3ccco3)C2=O)ccc1Cl	GLS inhibitor 8.9µM
Cc1cc(C)nc(NC(=O)CSc2nc3ccccc3s2)n1	none
O=C(NCc1cccs1)c1ccc(Cl)c(S(=O)(=O)N2CCOCC2)c1	none
O=C1C=CC(=O)N1c1cccc(-c2ccccc2)c1	GLP-1R inv ag inconclusive, HEK293 tox 13µM
CCOc1ccc(NC(=O)Nc2cnccn2)cc1	none
Cc1nn(C)c(C)c1NS(=O)(=O)c1c(C)n[nH]c1C	none
CC(C)CCN(N=O)[C@@H](Cc1ccccc1)CN(N=O)[C@@H](Cc1ccccc1)CN(C)N=O	KCNH2 3.1 block -113
C#CCOCCOCCOCCNc1nc(N2CCN(C(=O)[C@H](CCCCN)n3cc(CC(C)O)nn3)CC2)nc(N2CCN(C(=O)[C@H](CCCCN)n3cc(CC(C)O)nn3)CC2)n1 (some centres not stated)	KCNH2 3.1 block -76
Cc1ccc(C(=O)NCc2ccc(N3CCN(C(=O)OC(C)(C)C)CC3)cc2)cc1	KCNH2 3.1 block -117
CCOC(=O)c1sc(NC(=O)C(C)Sc2nc(-c3ccccc3)cc(C(F)(F)F)n2)c(C(=O)OC)c1C (configuration not stated)	none (no result: KCNH2 3.1 block, KCNH2 WT inh)
